Reference: PubChem BioAssay
Where “and” joins values, the source holds several entries; their conditions need not be identical. Identical values can stand only once. Calls of active or inactive are those of the source.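 Rule for the calls, unless noted: active = inhibition at or above 50% relative to wild type and mutant plate controls; inactive = inhibition below 50%.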

How the values were obtained:
[1] = inhibitors of TNFa-induced NFkB p65 translocation, primary screen, imaging, HUVEC, MLSMR starter and 10KST1 sets (AID 438;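 active = inhibition above 20% together with a positive visual image hit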;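 note: compound added about 3h40 before a 20 min TNFalpha stimulation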;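 for inhibition: signal is the nuclear over cytoplasmic p65 intensity ratio per well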); conditions: HUVEC TNFa-induced p65 nuclear translocation; cell count: measured here: nuclei count (cytotoxicity indicator), at 2.08 µM; inhibition: at 2 µM, stronger effect = higher value, 0% TNFa-plus-vehicle, 100% no-TNFa wells
[2] = reduction of polyQ htt aggregates in cells – imaging, exon1htt(103Q)mCFP cells, high-content imaging, primary screen (AID 483;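 active = visual image review flags a hit and inhibition of aggregation exceeds 20%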;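 note: compound exposure lasted 3 days before fixation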;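 for nuclei count: percent of the per-plate median nuclei count of sample wells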); conditions: exon1htt(103Q)mCFP cell line, aggregate imaging, at 2 µM; inhibition of aggregation: stronger effect = higher value; nuclei count: measured here: cell count, toxicity
[3] = endothelial E-selectin expression blockers – imaging, HUVEC, immunofluorescence, MLSMR starter and 10KST1 sets, primary screen (AID 487;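 active = visually confirmed hit in the image check and inhibition above 20%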;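 for inhibition: signal is fraction of cell area covered by stained E-selectin grains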;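 for nuclei count: 100% = median nuclei count of all wells on the same plate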); conditions: HUVEC TNFalpha-induced E-selectin immunofluorescence imaging, at 2 µM; inhibition: stronger effect = higher value; nuclei count: measured here: cell number, toxicity
[4] = Primary imaging screen for DUSP6 inhibitors that restore phospho-Erk in transfected HeLa cells, chemical complementation (AID 609;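 active = compounds giving at least 50% inhibition in the cell-based MKP-3 phosphatase rescue imaging test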;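 for inhibition: phospho-Erk level distribution per well compared with pooled transfected vehicle control wells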); conditions: HeLa MKP-3 transfected, phospho-Erk imaging KS statistic, at 10 µM, cells stimulated with TPA for 15 min
[5] = target: Dual specificity protein phosphatase 6 (Homo sapiens) (UniProt Q16828); assay: as above; conditions: HeLa MKP-3 transfected, phospho-Erk imaging KS statistic; at 10 µM; stronger effect = higher value; cells stimulated with TPA for 15 min
Chain of Dual specificity protein phosphatase 6 (Homo sapiens) (Q16828 whole entry, looked up): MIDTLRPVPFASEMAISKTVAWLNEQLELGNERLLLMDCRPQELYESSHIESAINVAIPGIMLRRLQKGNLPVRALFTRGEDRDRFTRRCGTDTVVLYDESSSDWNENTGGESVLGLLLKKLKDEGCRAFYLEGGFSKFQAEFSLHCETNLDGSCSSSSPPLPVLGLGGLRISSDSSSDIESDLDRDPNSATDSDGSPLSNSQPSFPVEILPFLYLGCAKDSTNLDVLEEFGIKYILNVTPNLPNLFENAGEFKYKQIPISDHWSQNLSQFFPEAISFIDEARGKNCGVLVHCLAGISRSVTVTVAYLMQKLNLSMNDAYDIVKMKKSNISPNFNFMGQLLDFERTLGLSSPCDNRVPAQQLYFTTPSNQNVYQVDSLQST

[6] = target: Voltage-gated potassium channel subunit beta-2 (Rattus norvegicus) (UniProt P62483); assay: inhibitors of rat Kvbeta2 reductase activity – biochemical, NADPH fluorescence, primary screen (AID 622;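 active = fluorescence slope higher than the sample average by over 3 SD, cut at about -0.22 in these data, passing the limit was not always enough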;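 note: slope of raw intensity against log time taken from 70 to 1610 s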); conditions: recombinant KvBeta, 4-cyanobenzaldehyde reduction, at 10 µM, stronger effect = higher value
Chain of Voltage-gated potassium channel subunit beta-2 (Rattus norvegicus) (P62483 whole entry, looked up): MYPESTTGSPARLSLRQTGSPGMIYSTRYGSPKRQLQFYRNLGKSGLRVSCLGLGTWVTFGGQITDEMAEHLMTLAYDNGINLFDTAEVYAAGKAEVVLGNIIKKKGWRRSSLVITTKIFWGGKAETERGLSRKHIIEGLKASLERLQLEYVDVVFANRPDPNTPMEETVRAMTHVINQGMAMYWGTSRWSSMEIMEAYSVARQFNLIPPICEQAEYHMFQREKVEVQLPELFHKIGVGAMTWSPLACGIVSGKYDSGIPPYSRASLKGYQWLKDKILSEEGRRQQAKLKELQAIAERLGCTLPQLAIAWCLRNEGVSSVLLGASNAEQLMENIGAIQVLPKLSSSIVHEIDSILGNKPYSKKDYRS

[7] = target: Voltage-gated potassium channel subunit beta-2 (Rattus norvegicus) (UniProt P62483); assay: enhancers of rat Kvbeta2 NADPH turnover – biochemical, NADPH fluorescence, primary screen (AID 623;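 active = NADPH fluorescence slope more negative than the mean of all samples by about 3 SD, 99.7% confidence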;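 note: fluorescence intensity change per second fitted from 20 to 320 s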); conditions: Recombinant KvBeta, NADPH fluorescence decrease slope, 10 min; at 10 µM; stronger effect = lower value
[8] = target: Alpha-2C adrenergic receptor (Homo sapiens) (UniProt P18825); assay: compounds altering alpha2C-coupled GIRK flux – cell-based, HEK293 alpha2C/GIRK1/2, thallium flux, primary screen (AID 624;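 active = fluorescence slope after compound addition differing from the mean of all screened samples at 99.7% confidence, in either direction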;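 note: slope of fluorescence ratio to pre-addition baseline per second over 15 to 24 s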); conditions: thallium flux BTC fluorescence, at 10 µM, actives lie on both sides
Chain of Alpha-2C adrenergic receptor (Homo sapiens) (P18825 whole entry, looked up): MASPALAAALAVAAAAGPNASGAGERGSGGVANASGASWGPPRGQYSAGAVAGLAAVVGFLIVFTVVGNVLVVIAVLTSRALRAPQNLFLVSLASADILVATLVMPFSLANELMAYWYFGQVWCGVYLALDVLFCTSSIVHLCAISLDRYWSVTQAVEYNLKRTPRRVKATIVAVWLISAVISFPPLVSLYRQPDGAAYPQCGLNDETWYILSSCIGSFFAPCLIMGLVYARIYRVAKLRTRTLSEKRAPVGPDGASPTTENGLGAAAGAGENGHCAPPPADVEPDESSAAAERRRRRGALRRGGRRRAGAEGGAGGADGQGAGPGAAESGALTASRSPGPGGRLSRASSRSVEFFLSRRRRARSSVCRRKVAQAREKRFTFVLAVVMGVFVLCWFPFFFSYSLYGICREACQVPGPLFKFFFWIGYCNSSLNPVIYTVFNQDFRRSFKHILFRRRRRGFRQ

[9] = inhibitors of larval lipid processing in zebrafish, primary screen, whole organism, PED6 fluorescence, gall bladder and intestine (AID 686;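 active = a full or partial loss of lipid-probe fluorescence in the fish gall bladder, intestine or both, judged by eye; inactive = no fluorescence loss, or compound toxic to the fish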;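 note: larvae 5 to 7 days old with five fish per well; signal comes from phospholipase A2 cleavage of quenched PED6 carried via bile; overnight exposure to compound and PED6 before scoring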); conditions: Zebrafish larvae PED6 lipid processing, fluorescence scoring; screened at 20 µM (by protocol)
[10] = loss of swimming-algae plug formation – whole organism, Chlamydomonas reinhardtii, WT vs cilia-less mutant, absorbance, 96-well, primary screen (AID 463189); conditions: Chlamydomonas reinhardtii gravitaxis, OD600 absorbance, 2 days; at 10 µM; stronger effect = higher value;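 note: 0% = wild type cc124 cells in DMSO and 100% = ciliumless bld1 mutant cells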
[11] = blockers of RIG-like receptor reporter activation – cell-based, Sendai virus stimulus, luciferase, 10K MLSCN set, TLR/RLR signaling modifier project, primary screen (AID 602276;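 active = inhibition at or above 50% at 10 µM; inactive = inhibition below 50%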;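 note: firefly luciferase from ISG56 promoter only with Renilla not read in this screen; 0% = Sendai virus plus DMSO and 100% = medium plus DMSO without virus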); conditions: HEK293 RL24 IRF3 luciferase reporter, at 10 µM, stronger effect = higher value
[12] = TLR3 IRF3 reporter activation blockers – cell-based, poly I:C stimulus, luciferase, 10K MLSCN set, primary screen (AID 602277;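 active = inhibition of the reporter signal at or above 50%; inactive = inhibition below 50%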); conditions: HEK293-TLR3 RL24 IRF3 luciferase reporter, at 10 µM, stronger effect = higher value
[13] = measured here: cell density z-score
[14] = measured here: nuclear c-Myc green intensity z-score
[15] = measured here: nuclear pErk red intensity z-score, stronger effect = higher value

CC(=O)[C@@]1(O)CC[C@H]2[C@@H]3C[C@H](C)C4=CC(=O)CC[C@]4(C)[C@H]3CC[C@@]21C
cell count [1]: 734 | inhibition [1]: -6.2% (inactive) | inhibition of aggregation [2]: 0.8% (inactive) | nuclei count [2]: 108% | inhibition [3]: -107% (inactive) | nuclei count [3]: 113% | z-score [4, 13]: 1.42 | z-score [4, 14]: -0.494 | z-score [4, 15]: -1.54 | inhibition [5]: 3.45% (inactive) | fluorescence slope [6]: -0.486 (inactive) | NADPH fluorescence slope [7]: -0.000112 (inactive) | slope [8]: 0.0052 (inactive) | outcome [9]: inactive | inhibition [10]: -2.53% (inactive) | inhibition [11]: -4.16% (inactive) | inhibition [12]: 43.2% (inactive)

CCCOc1cccc(C2/C(=C(/O)c3ccccc3)C(=O)C(=O)N2CCN(C)C)c1 (stereo not given)
cell count [1]: 511 | inhibition [1]: -3.9% (inactive) | inhibition of aggregation [2]: -5.1% (inactive) | nuclei count [2]: 109% | inhibition [3]: -90.6% (inactive) | nuclei count [3]: 134% | z-score [4, 13]: -0.467 | z-score [4, 14]: 0.337 | z-score [4, 15]: 1.7 | inhibition [5]: -0.159% (inactive) | fluorescence slope [6]: -0.431 (inactive) | NADPH fluorescence slope [7]: -5.6e-05 (inactive) | slope [8]: 0.00489 (inactive) | outcome [9]: inactive | inhibition [10]: 30.4% (inactive) | inhibition [11]: 15.1% (inactive) | inhibition [12]: 19.2% (inactive)

CCOC(=O)N1CCN(c2ncnc3c2[nH]c2ccc(OC)cc23)CC1
cell count [1]: 520 | inhibition [1]: -6% (inactive) | inhibition of aggregation [2]: 2.6% (inactive) | nuclei count [2]: 109% | inhibition [3]: 6.4% (inactive) | nuclei count [3]: 100% | z-score [4, 13]: 1.15 | z-score [4, 14]: -0.635 | z-score [4, 15]: 1.15 | inhibition [5]: 0.671% (inactive) | fluorescence slope [6]: -0.222 (inactive) | NADPH fluorescence slope [7]: -4.8e-05 (inactive) | slope [8]: 0.00434 (inactive) | outcome [9]: inactive | inhibition [10]: 8.03% (inactive) | inhibition [11]: -1.93% (inactive) | inhibition [12]: -5.19% (inactive)

CCN(CC)CCN1C(=O)C(=O)/C(=C(/O)c2ccc(OC(C)C)cc2)C1c1ccncc1 (stereo not given)
cell count [1]: 529 | inhibition [1]: -5.6% (inactive) | inhibition of aggregation [2]: 3% (inactive) | nuclei count [2]: 116% | inhibition [3]: -8.2% (inactive) | nuclei count [3]: 104% | z-score [4, 13]: -0.653 | z-score [4, 14]: -0.46 | z-score [4, 15]: -0.356 | inhibition [5]: -6.48% (inactive) | fluorescence slope [6]: -0.356 (inactive) | NADPH fluorescence slope [7]: 4.4e-05 (inactive) | slope [8]: 0.00527 (inactive) | outcome [9]: inactive | inhibition [10]: -14% (inactive) | inhibition [11]: 8.32% (inactive) | inhibition [12]: 8.84% (inactive)

CC(=O)Nc1ccc(S(=O)(=O)Nc2nc3n(n2)C(c2ccccc2)CC(=O)N3)cc1 (stereo not given)
cell count [1]: 456 | inhibition [1]: -7.4% (inactive) | inhibition of aggregation [2]: -5.2% (inactive) | nuclei count [2]: 116% | inhibition [3]: -106% (inactive) | nuclei count [3]: 137% | z-score [4, 13]: -0.235 | z-score [4, 14]: -1.01 | z-score [4, 15]: 1.56 | inhibition [5]: 21% (inactive) | fluorescence slope [6]: -0.507 (inactive) | NADPH fluorescence slope [7]: -2e-05 (inactive) | slope [8]: 0.00521 (inactive) | outcome [9]: inactive | inhibition [10]: -0.258% (inactive) | inhibition [11]: 16.4% (inactive) | inhibition [12]: 16.2% (inactive)

CC[N+](C)(C)c1cccc(O)c1
cell count [1]: 610 | inhibition [1]: -6.9% (inactive) | inhibition of aggregation [2]: 10.2% (inactive) | nuclei count [2]: 102% | inhibition [3]: -108% (inactive) | nuclei count [3]: 130% | z-score [4, 13]: -0.368 | z-score [4, 14]: -0.0907 | z-score [4, 15]: -0.21 | inhibition [5]: 3.45% (inactive) | fluorescence slope [6]: -0.492 (inactive) | NADPH fluorescence slope [7]: -5.2e-05 (inactive) | slope [8]: 0.00476 (inactive) | outcome [9]: inactive | inhibition [10]: 6.97% (inactive) and -3.25% (inactive) | inhibition [11]: 16.5% (inactive) | inhibition [12]: 38.2% (inactive)

CC(C)Cc1nc(N2CCN(C(=O)c3ccco3)CC2)c(C#N)c2c1CCC2
cell count [1]: 615 | inhibition [1]: 2% (inactive) | inhibition of aggregation [2]: -13.4% (inactive) | nuclei count [2]: 106% | inhibition [3]: -37.8% (inactive) | nuclei count [3]: 116% | z-score [4, 13]: 0.33 | z-score [4, 14]: 2.04 | z-score [4, 15]: -0.551 | inhibition [5]: -1.75% (inactive) | fluorescence slope [6]: -0.498 (inactive) | NADPH fluorescence slope [7]: -7e-05 (inactive) | slope [8]: 0.00426 (inactive) | outcome [9]: inactive | inhibition [10]: -2% (inactive) | inhibition [11]: 10.7% (inactive) | inhibition [12]: 12.6% (inactive)

COc1cccc(Cn2c(Oc3ccccc3)nc3c2c(=O)n(C)c(=O)n3C)c1
cell count [1]: 373 | inhibition [1]: -4.8% (inactive) | inhibition of aggregation [2]: 17.7% (inactive) | nuclei count [2]: 87.9% | inhibition [3]: -67.3% (inactive) | nuclei count [3]: 150% | z-score [4, 13]: -0.332 | z-score [4, 14]: -0.584 | z-score [4, 15]: 0.142 | inhibition [5]: 1.04% (inactive) | fluorescence slope [6]: -0.369 (inactive) | NADPH fluorescence slope [7]: -2.2e-05 (inactive) | slope [8]: 0.00481 (inactive) | outcome [9]: inactive | inhibition [10]: 8.33% (inactive) | inhibition [11]: 19.3% (inactive) | inhibition [12]: 10.3% (inactive)

CC1(C)Cc2c(sc3c2C2=NCCN2C=N3)CS1
cell count [1]: 632 | inhibition [1]: -2.6% (inactive) | inhibition of aggregation [2]: -1.3% (inactive) | nuclei count [2]: 109% | inhibition [3]: -26.4% (inactive) | nuclei count [3]: 138% | z-score [4, 13]: 1.38 | z-score [4, 14]: 0.227 | z-score [4, 15]: -1.08 | inhibition [5]: 11.3% (inactive) | fluorescence slope [6]: -0.487 (inactive) | NADPH fluorescence slope [7]: -0.000119 (inactive) | slope [8]: 0.00445 (inactive) | outcome [9]: inactive | inhibition [10]: -8.31% (inactive) | inhibition [11]: 0.61% (inactive) | inhibition [12]: 4.84% (inactive)

N#Cc1c(N)n(CCOC(=O)c2cccc(Br)c2)c2nc3ccccc3nc12
cell count [1]: 592 | inhibition [1]: 0.6% (inactive) | inhibition of aggregation [2]: -46.7% (inactive) | nuclei count [2]: 75.5% | inhibition [3]: -20.6% (inactive) | nuclei count [3]: 108% | z-score [4, 13]: 1.33 | z-score [4, 14]: -2.21 | z-score [4, 15]: -0.755 | inhibition [5]: -1.12% (inactive) | fluorescence slope [6]: -0.434 (inactive) | NADPH fluorescence slope [7]: -0.000171 (inactive) | slope [8]: 0.00581 (inactive) | outcome [9]: inactive | inhibition [10]: 15.2% (inactive) | inhibition [11]: 16.3% (inactive) | inhibition [12]: 30.6% (inactive)
